Compound activity deposited in PubChem BioAssay by Broad Institute.
ID4 SMM: binders of human ID4 protein, primary screen, biochemical, small molecule microarray, single point | Flag-ID4 binding, fluorescence F/B | calls only | AID 624137, 2012 | DNA-binding protein inhibitor ID-4 (Homo sapiens), P47928 | hit rate 1.2% among 31,000; call rule not given here;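 also: a binder raises fluorescence above local background on the spot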
Target sequence (P47928 whole entry, looked up): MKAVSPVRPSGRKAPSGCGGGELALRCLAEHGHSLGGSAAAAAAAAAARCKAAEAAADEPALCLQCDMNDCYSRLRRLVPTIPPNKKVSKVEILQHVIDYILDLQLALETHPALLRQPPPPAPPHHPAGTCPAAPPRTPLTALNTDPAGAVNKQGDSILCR
An asterisk follows results filed as active; i = inactive; + = active, no number. The entries come from a sample that favours hits as a whole.

SMILES | ID4 SMM
Cc1cccc(NC(=O)CCCC(=O)O)c1C | i
O=C(C1=C[C@@H](c2ccc(C(F)(F)F)cc2)C[C@@H](OCCCCO)O1)N1CCN(Cc2ccc3c(c2)OCO3)CC1 | i
Nc1c(S(=O)(=O)c2ccccc2)nnn1-c1ccc(OC(F)(F)F)cc1 | i
C[C@@H]1CCCCO[C@@H](CN(C)S(=O)(=O)c2cn(C)cn2)[C@@H](C)CN([C@H](C)CO)C(=O)c2cc(NS(C)(=O)=O)ccc2O1 | i
CC1=C(C(=O)c2ccccc2)C(NC(=O)c2ccncc2)(C(F)(F)F)C(=O)N1Cc1ccccc1 (stereo not drawn) | i
COc1ccc(N2C(=O)CC(SCCc3nc4ccccc4[nH]3)C2=O)cc1 (stereo not drawn) | i
CC1(C)[C@H](O)CC[C@@]2(C)[C@@H]3CC[C@](C)(C(O)CO)CC3=CC[C@H]12 (stereo partly drawn) | i
COC(=O)c1c2oc(c1C(=O)OC)C(=O)N[C@H](Cc1ccccc1)Cn1cc(nn1)CNC(=O)[C@H](Cc1ccccc1)NC(=O)N[C@@H](CO)CC2 | +
C[C@@H]1CN([C@H](C)CO)C(=O)c2cc(-c3ccc(C#N)cc3)cnc2O[C@H]1CN(C)Cc1ccncc1 | +
O=C(CSc1nnnn1-c1ccc(O)cc1)Nc1ccc(F)cc1 | i
Cc1cc(=O)oc2cc(OC(C)C(=O)Nc3sc4c(c3C(N)=O)CCCC4)ccc12 (stereo not drawn) | +
O=C(COc1ccc([N+](=O)[O-])cc1)Nc1cccc(O)c1 | i
C[C@H]1CN([C@@H](C)CO)C(=O)c2cc(C3=CCCCC3)cnc2O[C@@H]1CN(C)Cc1ccccc1 | i
CCCn1c2ccccc2c2nnc(Sc3ccc4nsnc4c3[N+](=O)[O-])nc21 | i
O=C(Nc1cccc(O)c1)c1cc(S(=O)(=O)N2CCOCC2)ccc1Cl | i
Cn1c(=O)c2c(nc(NCCN)n2C)n(C)c1=O | i
COc1cccc(N2C(=O)C(CC(=O)Nc3ccc(F)cc3)N(C3CCCCC3)C2=O)c1 (stereo not drawn) | i
CC(=O)NC(=O)C1C=C2c3ccccc3C=CC2OC1=Nc1ccc(C)cc1 (stereo not drawn) | i
COc1ccc(-c2cnc3c(c2)C(=O)N([C@H](C)CO)C[C@@H](C)[C@H](CN(C)Cc2ccccn2)O3)cc1 | +
COc1ccc(C(=O)NCc2n[nH]c(=S)n2C)cc1OC | i
CS(=O)(=O)N(CC(=O)NC1CC2CCC1C2)c1ccc(Cl)c(C(F)(F)F)c1 (stereo not drawn) | i
CC(C)(C)c1ccc(OCc2nnc(Sc3ccc([N+](=O)[O-])cn3)n2-c2ccccc2)cc1 | i
CC(=O)NC(Cc1c[nH]c2cc(Cl)ccc12)C(=O)O (stereo not drawn) | i
O=C(NC(=S)c1c(-c2ccccc2)cc2ccccn12)c1ccccc1 | i
Cc1ccc(N(CC(=O)Nc2ccc(F)c(Cl)c2)S(C)(=O)=O)cc1 | i
SMILES | ID4 SMM
CC1(C)CC(=O)C2=C(C1)N(CCCN1CCOCC1)C(=O)C2(NC(=O)c1ccccc1)C(F)(F)F (stereo not drawn) | i
COc1cccc(CNc2nc3nc(C)c(Cc4ccccc4)c(=O)n3[nH]2)c1 | +
CNC[C@H]1Oc2ccc(NC(=O)Nc3c(C)noc3C)cc2CC(=O)N([C@@H](C)CO)C[C@H]1C | i
CC(=O)c1ccc(NC(=O)CSc2nc(C)c(C)c(=O)[nH]2)cc1 | i
COc1cccc(C(=O)COc2cccc(NC(=O)c3ccc(Cl)c(Cl)c3)c2)c1 | i
COc1ccc(C)cc1S(=O)(=O)NCCO | i
CN1CCN(C(CC(=O)Nc2cccc([N+](=O)[O-])c2)C(=O)O)CC1 (stereo not drawn) | i
Cc1ccnc(NC(c2cccc(F)c2)c2ccc3ccc(C)nc3c2O)c1 (stereo not drawn) | i
Cc1cc(C)nc(NS(=O)(=O)c2ccc(NC(=O)c3ccc(C(=O)c4ccccc4)cc3)cc2)n1 | +
CC(C)Cc1ccc(S(=O)(=O)N2c3cc(F)ccc3CCC2C)cc1 (stereo not drawn) | i
CC(C)(C)c1ccc(C(=O)N2CCN(c3ccc([N+](=O)[O-])c(NCc4cccnc4)c3)CC2)cc1 | i
COC(=O)CCCCCCC(=O)Nc1ccc(NC(=O)CCCC[P+](c2ccccc2)(c2ccccc2)c2ccccc2)cc1 | +
COc1ccc(-n2c(SCC(=O)Nc3ccc(C)c(C)c3)nnc2-c2ccccc2)cc1 | i
Cc1ccc(C(=O)C2C(=O)C(=O)N(Cc3cccnc3)C2c2cccc(Oc3ccccc3)c2)o1 (stereo not drawn) | i
O=C(Cn1cnc2scc(-c3ccccc3)c2c1=O)Nc1ccc(Oc2ccccc2)cc1 | i
CNC[C@H]1Oc2ccc(NS(=O)(=O)c3cccs3)cc2CC(=O)N([C@@H](C)CO)C[C@H]1C | i
COc1cc(-c2nc3sc4c(c3c(=O)[nH]2)CCCC4)cc(Br)c1OCC(=O)O | +
COC(=O)c1ccc(NC(=O)CSc2nc(-c3cccs3)cc(=O)[nH]2)cc1 | i
CCOC(=O)c1c(NC(=O)c2ccc(C)c(S(=O)(=O)N3CCCC3)c2)sc(C)c1C | i
O=C(CSc1ncnc2sc3c(c12)CCC3)Nc1cccc(-c2nc3ccccc3s2)c1 | i
Cc1ccc(-c2cnc3c(c2)C(=O)N([C@@H](C)CO)C[C@H](C)[C@@H](CN(C)C)O3)cc1 | i
